# High-throughput results (PubChem)
# An excerpt weighted towards active compounds, which were near 1.5% of everything screened.
# PLC-gamma1 inh = blocks human PLC-gamma1 enzyme activity. P19174. purified PLC-gamma1, fluorogenic substrate, fluorescence. inhibition, % at 12.2 µM. hit rate 0.84% among 370,000; in the data active means inhibition above about 9.5%
# DAGLB inhibitor = diacylglycerol lipase beta (human) inhibition | Q8NCG7 | HEK293T DAGLB membrane lysate, EnzChek fluorogenic substrate | inhibition, % at 5.17 µM | hit rate 0.059% among 340,000 | AID 504411; in the data active means inhibition above about 34%;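 further: 0% = enzyme with vehicle and 100% = wells lacking enzyme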
# PLC-beta3 inh = inhibitors of human phospholipase C beta3; Q01970; Purified PLC-beta3, fluorogenic substrate, fluorescence; inhibition, % at 12.2 µM; hit rate 0.18% among 370,000; AID 720704; in the data active means inhibition above about 11%;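 further: 0% = median of compound wells on plate and 100% = full blocker control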
# HGIII-sPLA2 inh = Inhibits HGIII-sPLA2 liposome hydrolysis, primary screen; Q9NZ20; QFRET BODIPY PC-A2 liposome hydrolysis, fluorescence; inhibition, % at 12.2 µM; hit rate 0.56% among 370,000; AID 743126;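 active means inhibition above mean plus 3 SD of compounds lying within the high and low control bounds, cut at about 19% in these data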;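 further: 0% = median of test compound wells and 100% = no enzyme DMSO wells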
# hGIII sPLA2 conf = human GIII-sPLA2 inhibition, confirmation. shares compounds with HGIII-sPLA2 inh. recombinant hGIII-sPLA2, BODIPY PC-A2 QFRET fluorescence. inhibition, % at 12.2 µM. hit rate 34% among 2,000;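 active means mean inhibition across triplicates above the hit cutoff set in the earlier primary screen, cut at about 19% in these data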;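 further: 0% = enzyme with DMSO and 100% = DMSO wells lacking enzyme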
# BODIPY interf = counter-screen for HGIII-sPLA2 inhibitors: 535nm fluorescence interference | inhibition, % at 12.2 µM | AID 743282 | BODIPY FL product fluorescence interference, QFRET | hit rate 8.5% among 2,000 | shares compounds with HGIII-sPLA2 inh;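 active means average inhibition above the solvent-only control mean plus 3 SD, cut at about 6% in these data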;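 further: 0% = DMSO with substrate plus product and 100% = DMSO with substrate alone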
# BODIPY interf DR = interferes with 535nm fluorescence in dose response counter-screen. BODIPY FL product fluorescence interference, cell-free. IC50, µM. 240 tested, under 10 active. shares compounds with HGIII-sPLA2 inh;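 active means IC50 at or below 10 µM; inactive means IC50 above 10 µM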
# Starred values were filed as active, the others as inactive; · = no result shown.
SMILES,PLC-gamma1 inh,DAGLB inhibitor,PLC-beta3 inh,HGIII-sPLA2 inh,hGIII sPLA2 conf,BODIPY interf,others
CCCCCC1CCC(c2n[nH]c(=S)n2C)CC1 (stereo not drawn),-2,-1,-1,20*,26*,-1,
Cc1ccc(C)c(N2CN(Cc3cccnc3)CNC2=S)c1,0,2,0,20*,3,-1,
CCCNC(=O)c1ccc2c(=O)c(O)c(-c3ccc(Cl)c([N+](=O)[O-])c3)[nH]c2c1,-23,12,-30,20*,-8,-1,
COCCCNC(=O)Cn1nc(Cc2ccncc2)c2ccccc2c1=O,0,·,2,0,·,·,
Fc1ccc2nc(-c3ccc(CN4CCC5(CC4)CNc4ccccc45)cc3)c(-c3ccccc3)nc2c1,-12,·,-19,20*,17,-8,
CCOCCCNC(=O)CN(Cc1ccc(Cl)cc1)S(C)(=O)=O,2,-3,3,10,·,·,
CCCCC(=O)NC(c1ccc(Cl)cc1Cl)c1ccc2cccnc2c1O (stereo not drawn),-15,-13,-13,21*,30*,-3,
CCC(=O)NC(c1ccco1)c1cc(Br)c2cccnc2c1O (stereo not drawn),-22,·,-26,23*,16,-8,
O=[N+]([O-])c1ccc(Cl)c(C2Nc3cccc4cccc(c34)N2)c1,0,12,2,32*,57*,18*,
COc1ccc(C(=O)CSc2nnc(-c3ccccn3)n2-c2ccccc2)cc1,0,·,-3,-23,·,·,
O=C(Nc1ccc(SC(F)F)cc1)C12CCC(CC1)C2,-1,-8,0,2,·,·,
CCNC(=O)c1cc2c(c(-c3cccc(-c4cncnc4)c3)n1)[C@@H](CCO)N(C(C)=O)C2,0,·,-2,21*,-2,-10,
CCCCC(=O)NC(c1cccs1)c1cc(Cl)c2cccnc2c1O (stereo not drawn),-23,-2,-18,24*,32*,0,BODIPY interf DR=>122
CCOc1ccc(C(C(=O)NC2CCCC2)N(CCOC)C(=O)CNC(=O)c2ccco2)cc1 (stereo not drawn),-3,0,-9,3,·,·,
CC(C)c1cc(C(C)C)c(S(=O)(=O)NCC(=O)N2CCN(c3ncccn3)CC2)c(C(C)C)c1,0,·,2,-3,·,·,
O=C(NC(=S)Nc1ccccc1N1CCCC1)c1ccc([N+](=O)[O-])cc1,6,4,3,31*,34*,4,BODIPY interf DR=>122
CCOC(=O)C1=NOC(C(C)=O)(C(=O)NC2CCCC2)C1 (stereo not drawn),2,·,3,2,·,·,
C[C@H]1C(=O)CC[C@@]23CCCN2C(=O)CCC[C@@H]13,3,·,3,12,·,·,
CCC[C@H]1[C@@H](OC(=O)NCCc2ccccc2)CC[C@@]23CCCN2C(=O)CCC[C@@H]13,1,·,1,7,·,·,
O=[N+]([O-])c1ccccc1C1Nc2cccc3cccc(c23)N1,1,11,0,1,·,·,
CCOC(=O)[C@H]1[C@H]2COc3cc(OC)ccc3[C@@H]2N2C(=O)c3cc(F)c(F)cc3NC(=O)[C@@]12C,-3,-1,1,25*,20*,-14,
CCC(C)(NC(=O)c1ccccc1)C(=O)O (stereo not drawn),7,0,-4,23*,2,-6,
CC(Oc1ccccc1F)c1nnc(SCC(=O)NCc2ccc3c(c2)OCO3)o1 (stereo not drawn),-2,1,-10,84*,-1,-5,
C[C@@H]1COc2cccc(F)c2S(=O)(=O)N1C,-3,·,-1,8,·,·,
NC(=S)N/N=C1\CC(c2ccc3c(c2)OCCO3)Oc2ccc(F)cc21 (stereo not drawn),-1,-2,-10,21*,10,-2,
SMILES,PLC-gamma1 inh,DAGLB inhibitor,PLC-beta3 inh,HGIII-sPLA2 inh,hGIII sPLA2 conf,BODIPY interf,others
CCCCNC(=O)C[C@@H]1C(=O)N2CCCC3=C2[C@@]1(C(=O)OCC)CCC3,-1,·,2,6,·,·,
O=C(Nc1ccc2c(c1)Cc1ccccc1-2)NC1CCCCN(Cc2ccc(Cl)cc2)C1=O (stereo not drawn),4,·,-3,13,·,·,
CN(Cc1ccccc1)C(=O)c1csc([C@@H]2O[C@H](CO)[C@@H](O)[C@H]2O)n1,2,·,-4,20*,-6,-4,
Nn1c(SCC(=O)Nc2ccc(F)cc2)nnc1C1CCCCC1,0,0,5,1,·,·,
CC1CC(C)CN(C(=S)Nc2ccc3nc4n(c(=O)c3c2)CCCCC4)C1 (stereo not drawn),-22,1,-23,11,·,·,
Cc1ccc(NC(=O)CN2CCN(c3nc(-c4ccccc4)cs3)CC2)cc1C,0,·,-3,-4,·,·,
Nc1nc(N)c2cc(CNc3ccc(Cl)c(Cl)c3)ccc2n1,-5,4,-11,23*,11,-14,
CC(C)(N[C@@H](Cc1c[nH]c2ccccc12)C(=O)NCCc1c[nH]c2ccccc12)C(=O)NC1CCCCC1,1,·,-4,-99,·,·,
C/C(=N\NC(=O)c1ccc(CN2CCc3ccccc3C2)cc1)c1ccccc1O,-74,-4,-99,33*,24*,-21,
COCCNc1nc(NCc2cnc(C)cn2)c2sccc2n1,-1,·,-9,22*,-2,-7,
CCC(C)NC(=O)CCSc1ccc(C)cc1 (stereo not drawn),3,1,-3,19*,1,-4,
Cc1ccc(OCCCN2C(=O)C(=O)c3cccc(C)c32)cc1,1,3,2,26*,26*,-3,
Cc1ccccc1C(=O)NNC(=S)NC(=O)c1cccs1,-1,2,-9,34*,39*,-5,BODIPY interf DR=>122
S=c1[nH]nc(-c2ccco2)n1/N=C/c1cccs1,2,2,0,20*,23*,-4,
CCC(Sc1nc(C)cc(C)n1)C(=O)O (stereo not drawn),-6,0,0,15,·,·,
O=C(NC(=S)Nc1ccccc1N1CCOCC1)c1ccc([N+](=O)[O-])cc1,3,-2,-2,17,·,·,
CCC(=O)NC(=S)Nc1ccc(OC)cc1OC,2,1,-2,21*,0,-7,
CC(C)C(=O)NC(c1ccc(Cl)cc1Cl)c1ccc2cccnc2c1O (stereo not drawn),-34,-8,-28,25*,32*,0,
COc1cc(NC(=S)NCCN2CCOCC2)cc(OC)c1OC,6,-1,-2,12,·,·,
O=C(O)CCNc1ccc(NCCC(=O)O)c2c1C(=O)c1ccccc1C2=O,-4,1,-7,13,·,·,
Cc1nc2ccccn2c1C(=O)NNC(=S)Nc1ccc(Cl)cc1,-21,3,-23,14,·,·,
COCCN(C[C@@H]1[C@H](c2ccccc2)[C@H](CO)N1c1nc(C)c(C)s1)S(=O)(=O)c1ccccc1[N+](=O)[O-],2,·,1,2,·,·,
Cc1ccc(-c2nnc(SCC(=O)NNC(=S)Nc3ccccc3)n2C2CCCCC2)cc1,1,·,0,28*,33*,-9,BODIPY interf DR=>122
CCn1c(SCC(=O)N/N=C/c2cccc(Oc3ccccc3)c2)nnc1-c1ccccc1,1,·,-3,-16,·,·,
O=C(CSc1nnc(COc2ccccc2)n1-c1ccc(Cl)cc1)Nc1ccccc1-c1ccccc1,7,·,8,-20,·,·,
C[C@@H]1OCN(C)[C@H]2C[C@H]3c4[nH]c5cccc(-c6ccc7c(c6)OCO7)c5c4CCN3C[C@@H]12,-55,·,-72,-5,·,·,
